# About 83,000 compounds went through this panel and 20% of them were active in at least one assay; those are over-represented in the sample as a whole.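 Results are percent growth after 48 hours of single-concentration exposure. 100 means growth as in untreated cells, lower positive values show inhibition; negative values down to -100 show cell death.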 Activity calls are given as the source filed them. How the source made its calls: active means growth percent below 10; inactive means the rest.
# Test system: T-47D breast
# Assay: NCI-60 one-dose screen, 48 h (100 = growth as untreated, 0 = no growth, -100 = all killed)
# Conditions: 10 µM unless noted
row,Structure (SMILES),growth
1,COc1ccc2nc3cc(Cl)ccc3c(N3CCN(c4ccnc(N5CCN(C)CC5)n4)CC3)c2c1,-26.1% (active)
2,Cc1cccc(NC(=O)c2sc3nc4c(cc3c2N)C(=O)CCC4)c1,44% (inactive)
3,C=C1CCC2C3(C)COC(c4cccc(Cl)c4)OC3CCC2(C)C1/C=C/C1=CCOC1=O (stereo not drawn),27.7% (inactive)
4,COC(=O)[C@H](C(C)C)n1c(=O)c2cc(OC)c(OC)cc2c2cnc3[nH]ccc3c21,14.8% (inactive)
5,O=C(/C=C/c1cc2ccccc2[nH]c1=O)/C=C/c1cc2ccccc2[nH]c1=O,15.2% (inactive)
6,CC1=C(NCCN2CCCC2)C(=O)c2c(OCc3cccc(Cl)c3)cccc2C1=O,59.9% (inactive)
7,Cn1c2ccccc2c2c3c(c4c5ccccc5[nH]c4c21)C(=O)N(N)C3=O,30.9% (inactive)
8,C/C=C/C(N)=O,115% (inactive)
9,CN1CCN(Cc2ccc(NC(=O)c3[nH]ncc3Nc3ncnc4c3CCC4)cc2)CC1,32.3% (inactive)
10,COc1cc(OC)c(/C=C/c2cc[n+](C)c3ccccc23)c(OC)c1,9.89% (active)
11,Clc1cccc(Nc2nc(Nc3cnc4ccccc4c3)c3[nH]cnc3n2)c1,53.7% (inactive)
12,Oc1ccccc1/C=N/Nc1ccc2ccccc2n1,21.8% (inactive)
13,COc1ccc(/C=C2\N=C3Sc4cc(Cl)ccc4C(=O)N3C2=O)cc1,92% (inactive)
14,Cc1cc(N/N=C/c2nc(-c3ccc(Cl)cc3)oc2C)c2cc(Cl)ccc2n1,77% (inactive)
15,NS(=O)(=O)c1ccc(Nc2nc3n[nH]c(Nc4ccccc4)c3c(=O)[nH]2)cc1,87.3% (inactive)
16,O=C(Nc1ccc(Nc2cc(Nc3ccccc3)ncn2)cc1)Nc1cc(C(F)(F)F)ccc1F,24.1% (inactive)
17,Nc1cccc(-c2nc3sccn3c2-c2ccnc(NCCCNS(=O)(=O)c3ccc(C(F)(F)F)cc3)n2)c1,-16.9% (active)
18,O=C(Nc1ccc(F)cc1)Nc1ccc(CCO)cc1,104% (inactive)
19,COc1ccc(CCN2CCCn3c2nc2ccccc2c3=O)cc1,80.8% (inactive)

row,Structure (SMILES),growth
1,CCOC(=O)/C=C/C(=O)[C@H](CC(C)C)NC(=O)[C@H](Cc1ccccc1)NC(=O)OCc1ccccc1,8.32% (active)
2,Cn1c2c(Cl)c(Cl)ccc2c2ccn3c(=O)c4ccccc4nc3c21,85% (inactive)
3,C[C@@H]1CC[C@@H]2[C@@H]1[C@H](OC(=O)/C=C/c1ccccc1)[C@]1(C3CCCCC3)C[C@@H](OC(=O)CO)[C@@]2(C)O1,42.8% (inactive)
4,CC#Cc1nc2ccccc2c(=O)[nH]1,67.3% (inactive)
5,CCCCN(CC)CCCCCCCCCCN1CCCc2cc(OC)ccc21,93.6% (inactive)
6,CC[C@H](Nc1nc(N)nc(C)c1C#N)c1nc2cccc(NCc3ccc(C(=O)NO)cc3)c2c(=O)n1-c1ccccc1,-8.21% (active)
7,OC(c1cccc(C(F)(F)F)c1)c1cnccc1NC1CCCCCC1 (stereo not drawn),-3.18% (active)
8,CC(=O)Nc1ccc2c(c1)c(NC(C)=O)nn2C(=O)Nc1ccc(Cc2ccccc2)cc1,82.5% (inactive)
9,COc1cc(/C=N/N(C)C)ccc1O,94.4% (inactive)
10,CCC(c1ccccc1)C(CC)c1ccc(O)c(O)c1 (stereo not drawn),80.5% (inactive)
11,COc1cc(C2CC(=O)c3c(C)nn(-c4nc5ccccc5[nH]4)c3C2)cc(OC)c1OC (stereo not drawn),60% (inactive)
12,COc1ccc(S(=O)(=O)NCCCNc2cc(-c3c(-c4cccc(OC)c4)nc4sccn34)ccn2)cc1,2.13% (active)
13,COc1cccc(-c2cn3c(ccc4ccccc43)n2)c1,46.1% (inactive)
14,COC(=S)SCN(CSC(=S)OC)c1ccc(Cl)cc1,70.1% (inactive)
15,COc1nc2c(cc1S(=O)(=O)c1ccccc1)CCc1c-2cnn1-c1ccc(Cl)cc1,83.2% (inactive)
16,O=c1ccc2cc3ccccc3cc2[nH]1,96.9% (inactive)
17,COc1cnc2c(c1)C(=O)c1c-2n(CCCN2CCNCC2)c(=O)c2cc([N+](=O)[O-])ccc12,-52.2% (active)
18,CC1=N/C(=C\c2cccc(Br)c2)C(=O)O1,97.3% (inactive)
19,O=C(Nc1nc(-c2ccccc2)cc(-c2ccc(Cl)cc2)n1)c1ccncc1,83% (inactive)
